Records with an inconclusive call do not appear. Activity calls are given as the source filed them. Rule for the calls, unless noted: active = hit-call score of the fitted dose curve at least 0.9, where 1 is the maximum; inconclusive = response in the unintended direction; inactive = score below 0.9.

Sequence of Estrogen receptor (Homo sapiens) (P03372 whole entry, looked up): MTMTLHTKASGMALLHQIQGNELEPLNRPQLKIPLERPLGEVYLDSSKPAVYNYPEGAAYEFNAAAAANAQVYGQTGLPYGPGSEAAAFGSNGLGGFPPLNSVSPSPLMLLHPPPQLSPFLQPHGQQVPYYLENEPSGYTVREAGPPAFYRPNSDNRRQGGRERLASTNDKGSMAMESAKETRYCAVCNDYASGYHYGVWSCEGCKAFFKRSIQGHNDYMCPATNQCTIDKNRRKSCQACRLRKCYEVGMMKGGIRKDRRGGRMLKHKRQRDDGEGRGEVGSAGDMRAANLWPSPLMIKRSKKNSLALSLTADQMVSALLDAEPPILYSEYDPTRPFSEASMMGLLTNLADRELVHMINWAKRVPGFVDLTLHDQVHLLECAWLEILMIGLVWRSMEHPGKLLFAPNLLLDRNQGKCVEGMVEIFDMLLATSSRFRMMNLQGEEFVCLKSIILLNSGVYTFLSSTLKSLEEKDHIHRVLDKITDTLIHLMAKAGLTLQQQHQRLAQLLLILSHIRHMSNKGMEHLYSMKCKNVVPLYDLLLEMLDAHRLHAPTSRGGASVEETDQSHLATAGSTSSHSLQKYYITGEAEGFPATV

System in the first experiment: not listed separately
Kind of experiment: CCTE_Deisenroth_AIME_384WELL_CTox_Inactive: Cytotoxicity Assessment (CTOX) in CCTE's 384-well Estrogen Receptor Transactivation Assay without AIME metabolic competence (metabolism negative), Deisenroth Lab (AID 2284039).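 Note: cell viability via live-cell protease substrate cleaved to fluorescent probe; cells exposed 24 h to medium preincubated 2 h with alginate-water beads without S9; loss of fluorescence signal means loss of viability.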 A digest of the protocol:
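VM7Luc4E2 cells, metabolism-negative arm: test chemicals (0.002–200 uM, 10 points) pre-incubated 2 h with alginate-water microspheres, then medium transferred to cells for 24 h. Viability read as protease-substrate cleavage to fluorescent probe; loss-of-signal, bidirectional fitting.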
With `O=C(O)c1[nH]n(-c2ccc(S(=O)(=O)O)cc2)c(=O)c1N=Nc1ccc(S(=O)(=O)O)cc1`, the AC50 is 100 µM (active).
With `CCCCC(CC)CO` (centres undefined), the call was inactive.
Still for that read-out and setting: the result for `NC=O` reads “inactive”; that for `CC(C)c1cccc(C(C)C)c1`, “inactive”.
The same measure, in the same setting: then `CC(=O)CC(c1ccccc1)c1c(O)c2ccccc2oc1=O` (centres undefined), with “inactive”; and `CCOCCOCCO`, with “inactive”; and `O=[Si]=O`, with “inactive”.
Take `CN(C)CCCN(C)CCCN(C)C`: the outcome was inactive.
The same measure, in the same setting: the result for `C/C=C/C=C/C(=O)O` reads “inactive”; that for `Cc1occc(=O)c1O`, “inactive”; that for `CC(C)OC(=O)C(C)(C)Oc1ccc(C(=O)c2ccc(Cl)cc2)cc1`, “inactive”.
Same read-out and setting: then `CCCCCCC(C=O)=Cc1ccccc1`, with “inactive”.
On the same count and under the same terms, then `CCCCCCC(CCCCCCCCCCC(=O)OCC(COC(C)=O)OC(C)=O)OC(C)=O` (centres undefined), with “inactive”.
As to `Oc1ccccc1O`, the AC50 was 51.8 µM (active).
As for `O=C1O[C@H]([C@H](O)CO)C(O)=C1O`, the molecule was classed as inactive.
Take `CC1(C)C(=O)NC(=O)N1CO`: the result was inactive.
Still for that read-out and setting: the result for `O=C(O)c1cccnc1` reads “inactive”; that for `CCCCCCCC(=O)OC`, “inactive”.
Turning to `CC(=O)O`, the molecule was classed as inactive.
Same read-out and setting: then `O=C1CCCCC1`, with “inactive”.

System in another experiment: not listed separately
Kind of experiment: CCTE_Shafer_MEA_dev_active_electrodes_number: CCTE's Neural Network Formation Assay for Number of Active Electrodes, Shafer Lab (AID 2284040).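 For AC50: potency for loss of active electrodes versus DMSO so lower counts are hits.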 An outline of the steps:
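Counts electrodes per well firing at least 5 spikes/min, recorded on days 5, 7, 9 and 12 in rat cortical cultures dosed continuously from plating (treatment refreshed DIV 5, 9). Value is the area under the curve over recordings, fitted downward relative to DMSO.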
As for `OCC(O)CO`, the molecule was called inactive.
Turning to `O=C1NC(=O)C(c2ccccc2)(c2ccccc2)N1`, the result was inactive.
For the molecule `CC(=O)CC(c1ccccc1)c1c(O)c2ccccc2oc1=O` (centres undefined), the AC50 was 2.98 µM (active).

In a further experiment the target is Estrogen receptor (Homo sapiens) (UniProt P03372). Kind of experiment: CCTE_Deisenroth_AIME_384WELL_LUC_Shift: CCTE's 384-well Estrogen Receptor Transactivation Assay with AIME metabolic competence data shift (ERTA luciferase; difference in metabolism positive and negative), Deisenroth Lab (AID 2284041; active = hit-call score of the fitted dose curve at least 0.9, where 1 is the maximum; inactive = score below 0.9;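 note: shift is response with S9 minus without S9 so positive means metabolism raised ER signal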). A digest of the protocol:
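Test chemicals (0.002–200 uM, 10-point) were pre-incubated 2 h with alginate microspheres containing phenobarbital/beta-naphthoflavone-induced male Sprague Dawley rat liver S9 or water, then medium was transferred to VM7Luc4E2 cells for 24 h luciferase readout; shift = S9-positive minus S9-negative normalized response.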
For the molecule `NC1CCCCC1`, the outcome was inactive.
Still for that read-out and setting: then `O=C(O)c1[nH]n(-c2ccc(S(=O)(=O)O)cc2)c(=O)c1N=Nc1ccc(S(=O)(=O)O)cc1`, with “inactive”; and `CCCCCCCCCCCCCCCCO`, with “inactive”.
The same measure, in the same setting: the result for `CC(C)c1cccc(C(C)C)c1` reads “inactive”; that for `O=C(O)CC(O)(CC(=O)O)C(=O)O`, “inactive”.
On the same count and under the same terms, the result for `O=[Si]=O` reads “inactive”.
Take `CN(C)CCCN(C)CCCN(C)C`: the result was inactive.
As for `COC(=O)CCC(=O)OC`, the outcome was inactive.
Regarding `CC(C)OC(=O)C(C)(C)Oc1ccc(C(=O)c2ccc(Cl)cc2)cc1`, the outcome was inactive.
On the same count and under the same terms, the result for `CCCCCCC(CCCCCCCCCCC(=O)OCC(COC(C)=O)OC(C)=O)OC(C)=O` (centres undefined) reads “inactive”.
The same measure, in the same setting: then `CC1(C)C(=O)NC(=O)N1CO`, with “inactive”; and `CCCCCCCC(=O)OC`, with “inactive”.
On the same count and under the same terms, then `O=C1CCCCC1`, with “inactive”.

System in another experiment: not listed separately
Kind of experiment: CCTE_Shafer_MEA_dev_burst_rate: CCTE's Neural Network Formation Assay for Burst Rate, Shafer Lab (AID 2284042; active = hit-call score of the fitted dose curve at least 0.9, where 1 is the maximum; inactive = score below 0.9). A digest of the protocol:
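Primary rat cortical neurons on PEI-coated 48-well MEA plates (laminin added with cells at plating) (16 electrodes/well), exposed from plating to day 12, dosing renewed at DIV 5 and 9. Burst rate averaged over active electrodes, recorded DIV 5, 7, 9, 12, summarized as AUC; loss versus DMSO.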
As for `OCC(O)CO`, the call was inactive.
`O=C1NC(=O)C(c2ccccc2)(c2ccccc2)N1`: the outcome was inactive.
Still for that read-out and setting: the result for `CC(=O)CC(c1ccccc1)c1c(O)c2ccccc2oc1=O` (centres undefined) reads “inactive”.

What is called AC50 is the concentration giving half of the maximal activity seen.
